{"source": "PubChem BioAssay AID540333", "about": "(Southern Research Specialized Biocontainment Screening …, 2011)", "note": "Screen size: about 10,000 compounds; about 320 (3.2%) were called active. Cut-off read from the data, not from the text of the source: active = CPE inhibition mostly above about 9.1% (no sharp cut-off); inactive = mostly below about 7.2%. Shown is part of a subset that was picked to be rich in actives."}
{"assay": "Dengue virus cytopathic effect inhibitors, cell-based, CPE readout, HTS (AID 540333)", "conditions": "Dengue virus CPE inhibition in host cells, at 20 µM; stronger effect = higher value"}
{"smiles": "COC(=O)c1ccc(C(=O)NC(=S)Nc2nc3c(s2)CCCC3)cc1", "CPE inhibition": "0.85% (inactive)"}
{"smiles": "O=C(CSc1nc2ccc(Cl)cc2[nH]1)N1CCN(C(=O)c2ccco2)CC1", "CPE inhibition": "0.04% (inactive)"}
{"smiles": "O=C(c1cccs1)N1N=C(c2ccccc2)CC1c1ccc(O)cc1", "note": "(stereo not given)", "CPE inhibition": "30.5% (active)"}
{"smiles": "CC(C)N(C(=O)COC(=O)CNC(=O)c1ccc(Br)cc1)c1ccccc1", "CPE inhibition": "inactive"}
{"smiles": "COc1cccc(SCc2noc(C(=O)NCCN(C)C)c2C(=O)NCCN(C)C)c1", "CPE inhibition": "0.54% (inactive)"}
{"smiles": "N/C(=N\\OC(=O)Cc1ccccc1[N+](=O)[O-])c1ccncc1", "CPE inhibition": "0.175% (inactive)"}
{"smiles": "COc1cccc(CN(C(=O)Cc2c[nH]c3ccccc23)C(C(=O)NC2CCCCC2)c2ccc(C)o2)c1", "note": "(stereo not given)", "CPE inhibition": "3.12% (inactive)"}
{"smiles": "COc1cc(C(=O)NCC(c2cccs2)N(C)C)cc(Cl)c1OC(C)C", "note": "(stereo not given)", "CPE inhibition": "0.015% (inactive)"}
{"smiles": "O=C(OC(C(=O)Nc1ccc(Cl)c(C(F)(F)F)c1)c1ccccc1)C1=COCCO1", "note": "(stereo not given)", "CPE inhibition": "16.4% (active)"}
{"smiles": "COc1ccc(Cc2nnc(NC(=O)CSc3ccc(C)cc3)s2)cc1", "CPE inhibition": "0.25% (inactive)"}
{"smiles": "Cc1noc(C)c1CN(C(=S)NC(C)C)c1ccccc1", "CPE inhibition": "inactive"}
{"smiles": "Cc1ccccc1NC(=S)NCC(c1cccnc1)N1CCOCC1", "note": "(stereo not given)", "CPE inhibition": "inactive"}
{"smiles": "O=C(CCc1ccc(Oc2cc([N+](=O)[O-])cc([N+](=O)[O-])c2)cc1)N1CCCCCC1", "CPE inhibition": "12.4% (active)"}
{"smiles": "Cc1onc(-c2c(F)cccc2Cl)c1C(=O)NC(=S)NC1CCSC1=O", "note": "(stereo not given)", "CPE inhibition": "2.61% (inactive)"}
{"smiles": "O=C(OC(C(=O)Nc1cccc(C(F)(F)F)c1)c1ccccc1)C1CCCCC1", "note": "(stereo not given)", "CPE inhibition": "21.9% (active)"}
{"smiles": "CCOC(=O)N1CCN(CC(O)COc2ccc(C)cc2C(C)(C)C)CC1", "note": "(stereo not given)", "CPE inhibition": "2.44% (inactive)"}
{"smiles": "COc1ccccc1NC(=O)c1c(Nc2ccccc2C)sc(C(=O)Nc2cccc(Cl)c2)c1N", "CPE inhibition": "0.08% (inactive)"}
{"smiles": "C[C@H](NS(=O)(=O)c1ccc(Cl)cc1)C(=O)OCC(=O)NC(=O)Nc1ccc2c(c1)OCCO2", "CPE inhibition": "0.475% (inactive)"}
{"smiles": "O=C(CCSCCc1ccccn1)Nc1c(F)c(F)c(F)c(F)c1F", "CPE inhibition": "inactive"}
{"smiles": "COc1cc2c(cc1OC)C(=O)N1[C@H]3c4cc(Cl)ccc4OC[C@@H]3[C@H](c3ccccc3)[C@]1(C)C(=O)N2", "CPE inhibition": "16.3% (active)"}
{"smiles": "S=C(Nc1ccc(Oc2ccccc2)cc1)NC1CCCC1", "CPE inhibition": "0.255% (inactive)"}
{"smiles": "O=C(N/N=C\\c1ccc(-c2ccccc2[N+](=O)[O-])o1)C1COc2ccccc2O1", "note": "(stereo not given)", "CPE inhibition": "0.26% (inactive)"}
{"smiles": "CC(=O)Nc1ccc(Sc2ncnc3scc(-c4ccccc4)c23)cc1", "CPE inhibition": "2.31% (inactive)"}
{"smiles": "Cc1ccc(-c2nc(N)sc2CC(=O)OCC(=O)NC2CCCC(C)C2C)cc1", "note": "(stereo not given)", "CPE inhibition": "0.74% (inactive)"}
{"smiles": "COc1ccc(OC)c(/C=C/C(=O)OCC(=O)Nc2cccc(Oc3ccccc3)c2)c1", "CPE inhibition": "0.45% (inactive)"}
